PubChem BioAssay AID799 (SRMLSC, 2007)
Among all 140,000 compounds or so, about 840 (0.6%) were called active. What follows is part of a selection rich in actives, with near analogues and random picks from the rest. Values without a mark were called inactive.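 The calls were made as follows: active = viability gain under doxorubicin at or above a set limit, the compound median plus 3 SD (cut at about 4.7% in these data); inactive = the rest.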

test: H69AR viability gain despite doxorubicin, primary screen, MRP-1 activator project, H69AR cells, CellTiter-Glo (AID 799); settings: viability rescue, at 10 µM, stronger effect = higher value;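 also: MRP-1 overexpressing cells given doxorubicin 25 µM after compound pretreatment; 18-22 h compound pretreatment then 72 h with doxorubicin before readout; 0% = doxorubicin-only wells and 100% = vehicle-treated cells without doxorubicin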

In order of rising viability increase:
1. COc1cccc(/C=N/Nc2ncc(C(F)(F)F)cc2Cl)c1O  -4.98%
2. Cc1ccccc1-n1c(C)cc(/C=C2\NC(=O)NC2=O)c1C  -4.81%
3. CC(C)(C)CC(C)(C)NCC(O)COCCOc1ccc(Br)cc1 (stereo unspecified)  -4.69%
4. N=c1n(CCc2ccccc2)c2ccccc2n1Cc1ccccc1F  -4.33%
5. Cc1ccc(-n2[nH]c(C)c(/C=N/NC(=O)c3cccc([N+](=O)[O-])c3)c2=O)cc1C  -4.06%
6. Clc1ccc(COn2c(-c3ccc(Cl)cc3Cl)nc3ncccc32)cc1  -3.46%
7. COc1ccc(Cl)cc1NC(=O)Cn1nc(-c2ccc(C)cc2)n(C)c1=S  -3.24%
8. Cc1ccccc1NC(=O)CNc1ccccc1N1CCCCC1  -3.04%
9. O=C1CCCC(O)=C1N=Nc1ccc2ncsc2c1  -2.88%
10. CCN(CC(=O)NCCc1ccccc1)S(=O)(=O)c1ccc(C)cc1  -2.77%
11. CC(C)(C)NC(=O)C(=O)NCc1ccncc1  -2.66%
12. Cc1ccccc1N/C(SCc1ccc(Cl)cc1)=C(/C#N)C(N)=O  -2.62%
13. O=c1cc(CN2CCN(S(=O)(=O)/C=C/c3ccccc3)CC2)c2ccc(O)cc2o1  -2.59%
14. Cc1cc(C(=O)OCC(=O)c2c(N)n(C)c(=O)n(C)c2=O)c(C)o1  -2.26%
15. Cc1ccc(C(=O)C(=S)N2CCOCC2)cc1  -2%
16. O=C(N/N=C/c1ccc(Br)o1)c1cncc(Br)c1  -1.78%
17. Cc1ccc(OCC(=O)OC(C)CN(C)Cc2ccccc2)cc1 (stereo unspecified)  -1.74%
18. CCn1c2ccccc2c2cc(NC(=O)COC(=O)c3ccccc3Br)ccc21  -1.59%
19. CCOC(=O)c1cnc2ccc(F)cc2c1Nc1ccc2c(c1)OCCO2  -1.56%
20. Cc1cc(/C=C2/NC(=O)NC2=O)c(C)n1-c1cccnc1  -1.48%
21. COc1ccc2nc(NC(=O)[C@@H]3CCCN3C(=O)c3cccs3)sc2c1  -1.42%
22. COc1ccc(C)cc1NC(=O)CSc1ccc(Cl)cc1  -1.28%
23. Cc1nnc(-c2ccc(Oc3ccc(C)c(C)c3)c([N+](=O)[O-])c2)o1  -1.23%
24. COc1ccc(-n2ncc3c(N4CCc5ccccc54)ncnc32)cc1  -1.22%
25. Cc1noc(C)c1C(=O)OCC(=O)/C=C1\N(C)c2ccccc2C1(C)C  -1.22%
26. COc1ccc(OC)c(-c2c(=O)n(OCc3ccccc3Br)c3ccccc3[n+]2[O-])c1  -1.16%
27. Cc1cccc(-n2ncc3c(N4CCc5ccccc54)ncnc32)c1  -0.96%
28. N#C/C(C(=O)N1CCOCC1)=C1/SC(Cc2ccc(F)cc2)C(=O)N1c1ccccc1 (stereo unspecified)  -0.96%
29. CN1/C(=C\C(=O)c2cccnc2Cl)C(C)(C)c2ccccc21  -0.96%
30. CCCN(CC1COc2ccccc2O1)C(=S)Nc1ccc(C)cc1 (stereo unspecified)  -0.89%
31. Cn1nnc(NC(=O)CSc2ncn[nH]2)n1  -0.73%
32. Cc1c(CCO)sc[n+]1CC(=O)OC12CC3CC(CC(C3)C1)C2  -0.72%
33. C/C(=N/NS(=O)(=O)c1ccccc1)c1ccc(NC(=O)C(F)(F)F)cc1  -0.61%
34. COc1ccc(CC(=O)N2N=C(C)CC2(O)C(F)(F)F)cc1 (stereo unspecified)  -0.45%
35. O=C(Cc1ccccc1)Nc1cccc(C(=O)N/N=C/c2ccco2)c1  -0.32%
36. Cc1cccc(NC(=O)CSc2nc3c(c(=O)[nH]2)CCCC3)c1C  -0.17%
37. COc1cc(Cl)c(C)cc1NC(=O)COC(=O)c1cc(SC)ccc1Cl  -0.15%
38. Cc1cc(NC(=O)CCC2COc3ccccc3O2)no1 (stereo unspecified)  0%
39. CCn1c(SCC(=O)Nc2ccc(C)cc2)nc2nc3c(cc2c1=O)CCCC3  0.07%
40. COc1ccc(CC(=O)Nc2ccc(C(=O)NC(C)(C)C)cc2)cc1  0.14%
41. Cc1cc(C)c(NC(=S)N2CCCC2C(=O)O)c(C)c1 (stereo unspecified)  0.6%
42. Cc1scc(C(=O)NNC(=S)NCC(C)C)c1C  0.83%
43. Cc1ccsc1C(=O)N/N=C/c1ccc([N+](=O)[O-])cc1  0.85%
44. CC(C)CN(C(=O)CN1CCN(S(=O)(=O)c2ccccc2)CC1)c1c(N)n(CC(C)C)c(=O)[nH]c1=O  0.86%
45. CCC(C(=O)OCC(=O)Nc1c(Cl)cc(Cl)cc1Cl)c1ccccc1 (stereo unspecified)  0.97%
46. CCN(C(=O)CSc1ncn[nH]1)c1cccc2ccccc12  1.04%
47. COC(=O)c1onc(-c2c(OC)cc(OC)cc2OC)c1C(=O)OC  1.1%
48. Cc1ccn(-c2cccc(-n3ccc(C)n3)n2)n1  1.12%
49. COc1ccc(NC(=O)CCN2CCCC2)c(OC)c1  1.66%
50. CCC1CCCCN1C(=S)Nc1ccc(SC(F)F)cc1 (stereo unspecified)  1.82%

In the case of `Cc1cccc(C)c1-n1c(C)cc(/C=C2\C(=O)NN(c3ccccc3)C2=O)c1C`, the viability increase is reported as 7.89% (active).
In the case of `COc1ccc(-n2ncc3c(N4CCCc5ccccc54)ncnc32)cc1`, the viability increase is reported as 10.8% (active).
For `Cc1ccccc1NC(=O)CSC1=NCCN1`, the viability increase was 5.48% (active).
For `Cc1cc(C(=O)OCC(=O)Nc2ccc(F)c(F)c2)c(C)o1`, the viability increase was 7.91% (active).
With `COc1ccc(NC(=O)CC2COc3ccccc3O2)c(OC)c1` (stereo unspecified) the viability increase was 4.96% (active).
With `Cc1cc(C(=O)N/N=C/c2cc([N+](=O)[O-])cc(C)c2O)n[nH]1` the viability increase was 5.47% (active).
In the case of `CCOc1ccc(OCC)c(-c2c(=O)n(OCc3ccc(Cl)cc3)c3ccccc3[n+]2[O-])c1`, the viability increase is reported as 7.22% (active).
For `CC(C)(C)c1ccc(C(=O)CSc2ncn[nH]2)cc1`, the viability increase was 9.85% (active).
For `CC(C)(C)NC(=O)c1cccc(NC(=O)Cc2ccc(Br)cc2)c1`, the viability increase was 5.31% (active).
For `Cc1ccc(CC2S/C(=C(/C#N)C(=O)N3CCOCC3)N(c3ccccc3)C2=O)cc1` (stereo unspecified), the viability increase was 7.14% (active).
In the case of `CN1/C(=C\C(=O)c2oc3ccccc3c2N)C(C)(C)c2ccccc21`, the viability increase is reported as 5.19% (active).
